Test results from PubChem BioAssay AID686978 (National Center for Advancing Translational Sciences (NCATS), 2013).
In all, about 420,000 compounds went through this assay and about 64,000 (15%) were called active. Roughly 27% stayed inconclusive and do not appear here. Calls follow the shape of the dose curve; as a rule, active = well fitted inhibition curve with a large enough effect; inconclusive = small, poorly fitted or top-dose-only effect; inactive = flat fitted curve, though single readings scatter. The list is a sample of the results.

Assay: qHTS for Inhibitors of human tyrosyl-DNA phosphodiesterase 1 (TDP1): qHTS in cells in absence of CPT; also: nearly all actives have a fitted effect of over 55% in size
Details: DT40 Tdp1-/- hTDP1 cells, no CPT, ATP luminescence, 48 h; activity change, negative = growth inhibition: at 46.2 µM (top of the series)
Summary of the method: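 Readout: luminescence from CellTiter-Glo after 30 min in the dark at RT. Cells: DT40 Tdp1-/- with stable hTDP1, 400/well. Exposure: compounds alone, ≥48 hr, 37 °C.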
% is scaled to controls: 0 for no effect and ±100 for the full control effect; potency is read from the fitted curve at half-maximal effect.

Compound	activity change, negative = growth inhibition	Potency
Cc1ccc2occ(/C=N/NC(=O)c3ccccc3C)c(=O)c2c1		14.6 µM (active)
CCc1ccc(OC2(C)CCN(CCOc3ccc(C)cc3)C2)cc1 (stereo unspecified)	-28.4% (inactive)	
CCOC(=O)N1CCN(CC(=O)c2c(C)[nH]c3ccccc23)CC1		18.4 µM (active)
CCC(C)N(C(=O)CSc1ncnc2c1cnn2-c1ccccc1)C1CCS(=O)(=O)C1 (stereo unspecified)	-14.9% (inactive)	
CC[n+]1cc(C)ccc1/C=C/c1ccc(N(C)C)cc1		0.0259 µM (active)
N#Cc1cccc(CSc2nnc(CCCO)n2-c2ccccc2)c1	-6.18% (inactive)	
Cc1c(NC(=O)c2cc(=O)c3ccccc3o2)c(=O)n(-c2ccccc2)n1C	0.865% (inactive)	
Cc1nnc(SCC(=O)Nc2ccc(S(=O)(=O)Nc3ccc(Cl)nn3)cc2)s1	5.6% (inactive)	
COc1cccc(C(=O)Nc2ccc(N3CCN(C(=O)c4ccco4)CC3)cc2)c1		11.6 µM (active)
O=C(CCn1c(=S)[nH]c2ccccc2c1=O)NCCCN1CCCC1=O	-4.12% (inactive)	
Cc1ccccc1CC1(CO)CCCN(C(=O)c2cc(-c3ccccc3)no2)C1 (stereo unspecified)		29.1 µM (active)
O=C1c2ccccc2C(=O)N1c1ccc(S(=O)(=O)N2CCOCC2)c2ccccc12	-11.7% (inactive)	
CN(C(=O)c1cccc(OC2CCN(S(=O)(=O)N(C)C)CC2)c1)C1CCOC1 (stereo unspecified)	25.1% (inactive)	
O=C(Nc1cccc(OCC(=O)N2CCOCC2)c1)C1CCCCC1	-2.37% (inactive)	
COC(=O)c1[nH]c2cccc(C)c2c1NC(=O)CN1CCCc2ccccc21		20.6 µM (active)
O=C(O)c1ccccc1C(=O)Nc1ccccc1[N+](=O)[O-]	-0.699% (inactive)	
Cc1cc(C)nc(SCC(=O)N(C)C)n1	13.2% (inactive)	
COc1ccc(C2CC(=O)C=C(NCC3CCCO3)C2)cc1 (stereo unspecified)		inactive
O=C(NCC(O)c1nc2ccccc2[nH]1)c1ccc(Br)cc1 (stereo unspecified)	-3.34% (inactive)	
Fc1ccccc1/C=N/n1c(-c2cccnc2)n[nH]c1=S	-23.5% (inactive)	
O=C1CN(C(=O)CN2C(=O)NC3(CCCCC3)C2=O)c2ccccc2N1	-1.46% (inactive)	
Cc1ccsc1C(=O)NCCc1ccco1	-9.2% (inactive)	
Cc1ccc(C(=O)CSc2ccccc2C(=O)O)cc1	4.44% (inactive)	
CCN(CC)C(=O)CSc1nnc(CNc2ccc(F)cc2)n1Cc1ccco1	0.469% (inactive)	
CC(=O)Nc1ccc(NC(=S)NC(=O)/C=C/c2ccccc2)cc1	-20.6% (inactive)	
COc1ccc(CCNC(=O)COc2ccc3c(c2)OCO3)cc1	-8.14% (inactive)	
